# Source: PubChem BioAssay AID1362 (SRMLSC, 2008)
# The whole screen tested about 190,000 compounds, of which about 4,000 (2.1%) were called active. Cut-off read from the data, not from the text of the source: active = inhibition above about 58%; inactive = the rest, inconclusive results apart; tested in S. cerevisiae. The list comes from a sample in which actives are over-represented; it also holds similar structures and randomly drawn compounds.
# Test: growth inhibition of WT strain, primary screen, mitochondrial fusion inhibitor project, WT and mutant strains, chemical genetic (AID 1362)
# Settings: mitochondrial fusion phenotypic screen, at 10 µM
# [1] = WT strain, growth inhibition, stronger effect = higher value
SMILES,inhibition [1],inhibition (mutant strain inhibition) [%]
COc1ccc(-c2onc(C)c2-c2ccc3c(c2)OCCO3)c(O)c1,21.9% (inactive),-8.53
O=C(CN1CCN(C2CCCCC2)CC1)Nc1ccccc1N1CCCCC1,6.93% (inactive),0.36
CCCc1cc(-c2n[nH]c(=S)n2Cc2ccccc2)cs1,65.6% (active),36.1
O=C(NCc1ccccc1Cl)C1CCCO1 (centres undefined),-11.3% (inactive),7.12
Cc1nc(-c2ccc(Cl)cc2)sc1C(=O)CBr,29.8% (inactive),16
O=C(Nc1ccccc1N1CCCCC1)c1ccc2nccnc2c1,26.1% (inactive),32.9
Cc1ccc(CNC(=O)c2cccnc2Cl)cc1,-14.3% (inactive),-25.1
COCCNC(=S)Nc1cc(S(=O)(=O)N2CCOCC2)ccc1N1CCCCC1,22% (inactive),22.7
c1ccc2c(c1)OCC(CNc1ncnc3nc[nH]c13)O2 (centres undefined),5.51% (inactive),-5.69
O=C(Nc1cccc(F)c1)N1C2CCC1CC(O)(c1cccnc1)C2 (centres undefined),-6.02% (inactive),-8.29
CC(=O)Nc1cccc(-c2cnc3ccccc3n2)c1,13.3% (inactive),9.81
O=C(c1ccco1)N1CCN(C(=O)C2c3ccccc3Oc3ccccc32)CC1,71.1% (active),6.75
COc1cc(NC(=S)NCc2ccc(S(N)(=O)=O)cc2)cc(OC)c1,-1.93% (inactive),4.18
Cc1c(C(=O)N2CCCc3ccccc32)sc2nc(-c3ccccc3)cn12,9.55% (inactive),9.04
CCCCCCOC(=O)NCC(O)c1ccccc1 (centres undefined),-6.62% (inactive),-10.2
Cc1ccccc1NC(=O)NC1(C(=O)N2CCCC2)CCCCC1,-9.64% (inactive),7.72
C=CCn1c(SCc2nnc(-c3ccccc3)o2)nnc1C(O)c1ccccc1 (centres undefined),-11.7% (inactive),-5.65
c1ccc2c(CSCc3nc4ccccc4[nH]3)cccc2c1,74.6% (active),69.3
O=C(Nc1ccc(Cl)cc1)c1ccsn1,12.9% (inactive),28
Cc1nnc(SC(C(=O)Nc2cc(Cl)cc(Cl)c2)c2ccccc2)[nH]c1=O (centres undefined),1.45% (inactive),9.8
CC(CN1CCOCC1)c1ccccc1 (centres undefined),-5.68% (inactive),13.1
COc1ccccc1Oc1ccc(S(=O)(=O)Nc2cccnc2)cc1,7.74% (inactive),7.52

SMILES,inhibition [1],inhibition (mutant strain inhibition) [%]
CC1CC2=C(CC1/C=N/NC(N)=S)C(C)(C)CCC2 (centres undefined),67.3% (active),64.1
O=c1c2ccccc2c(-c2ccccc2)nn1Cc1ccccc1,-8.61% (inactive),-0.27
Cc1ccc(C2=Nc3c(ccc4ccccc34)C(c3ccncc3)=NN2)cc1,67.9% (active),45.6
CC(Sc1nncn1C)C(=O)Nc1cc(C(F)(F)F)ccc1N1CCOCC1 (centres undefined),-29% (inactive),-7.18
Cc1cccc(NC(=S)Nc2ccc3cn[nH]c3c2)c1,3.94% (inactive),-1.45
CSc1ccc(/C=N/N2CCN(Cc3ccccc3Cl)CC2)cc1,43.5% (inactive),23.8
O=C(NNC(=O)C1CCN(c2ncccn2)CC1)c1ccccc1,-10.9% (inactive),-13.4
Cc1onc(-c2ccccc2)c1C(=O)NNC(=S)NC(=O)c1ccc(F)cc1,14.1% (inactive),-24.2
CCc1ccccc1NC(=S)N(CCN1CCCCCC1)Cc1ccco1,-9.37% (inactive),22.4
O=C(CN(CC1CCCO1)C(=O)CNS(=O)(=O)c1ccc(F)cc1)NCc1ccco1 (centres undefined),-16.3% (inactive),-1.9
COCc1nnc(NC(=O)CS(=O)(=O)Cc2ccccc2)s1,-3.35% (inactive),-9.06
COc1cc(/C=N/Nc2ccc(C)cc2)cc(Br)c1O,15.8% (inactive),37.7
Clc1ccccc1SCc1nc2ccccc2[nH]1,39.4% (inactive),35.4
CCCOc1ccc(C(=O)NCCc2ccccc2)cc1,-6.25% (inactive),-16.2
O=C(CS(=O)(=O)Cc1ccccc1)Nc1cccnc1,90.1% (active),19.3
Cc1ccc(NC(=S)N(CCN2CCCCC2)Cc2ccco2)cc1C,8.12% (inactive),24.1
C=CCNC(=S)NNC(=O)c1ccc(Br)o1,-3.81% (inactive),3.41
N/C(=N\OC(=O)Nc1ccc(Cl)c(Cl)c1)c1ncc(C(F)(F)F)cc1Cl,80.3% (active),78.5
NC1=NC2(CCCCC2)N(c2ccc(F)cc2F)C(N)=N1,-0.71% (inactive),-2.91
CN(C(=O)COc1ccccc1)c1nnc(-c2ccncc2)s1,22.6% (inactive),9.04
C=CCN(CC=C)C(=O)COC(=O)c1n[nH]c2ccccc12,3.05% (inactive),3.34
C=CCn1c(=NC(=O)c2cccs2)sc2cc(NC(C)=O)ccc21,-0.58% (inactive),5.07

SMILES,inhibition [1],inhibition (mutant strain inhibition) [%]
CCOc1ccccc1Oc1cn[nH]c1-c1ccc(OC)cc1O,61.8% (active),25.6
O=C(NC(=S)Nc1cccc(-c2ccc(CO)o2)c1)c1cccs1,6.13% (inactive),12.3
O=C(COc1ccc(Cl)cc1)N1CCN(S(=O)(=O)c2ccc(Cl)cc2)CC1,-16.2% (inactive),-6.77
CCC(=O)Nc1nc2ccccc2n1Cc1ccccc1C,32.7% (inactive),38.1
COc1ccccc1-n1c(=S)[nH]c2c(sc(=S)n2-c2ccc(C)cc2C)c1=O,-7.13% (inactive),-4.6
COC(=O)C1=C(C)N(c2ccc(C)cc2)/C(=C/c2ccc(O)cc2)C1=O,5.84% (inactive),0.5
COc1ccc(-c2csc(NC(=O)c3ccc(N4C(=O)CCC4=O)cc3)n2)cc1OC,7.99% (inactive),3.27
Cc1cc(C(F)F)n2nc(C(=O)Nc3ccc(S(=O)(=O)NC45CC6CC(CC(C6)C4)C5)cc3)nc2n1,-1.63% (inactive),-19.6
C=CCn1c(N)c(C(=O)OCC(C)C)c2nc3ccccc3nc21,66.3% (active),-15.2
COc1cccc(/C=N/NC(=O)c2cccc([N+](=O)[O-])c2)c1OS(=O)(=O)c1ccc(C)cc1,-5.41% (inactive),-3.16
Cc1cccc(OCC(O)CN2CCN(CCN3C(=O)c4cccc5cccc(c45)C3=O)CC2)c1C (centres undefined),64.5% (active),57.3
CCOC(=O)N/N=C/c1cn(Cc2ccccc2Cl)c2ccccc12,-3.34% (inactive),-14.2
O=C(COC(=O)c1ccncc1)c1ccccc1,-12.9% (inactive),3
COc1ccc(-c2cc(C3CCN(c4ncccc4[N+](=O)[O-])CC3)[nH]n2)cc1,72.2% (active),40.6
O=C(NCc1nnc(SCC(=O)N2CCCc3ccccc32)o1)c1ccccc1F,1.27% (inactive),-4.18
C=CCn1c(N)c(S(=O)(=O)c2cccs2)c2nc3ccccc3nc21,-1.23% (inactive),0.9
CCn1c(SCC(=O)c2ccc3ccccc3c2)nnc1-c1cccs1,16.5% (inactive),-6.78
NC(=O)c1sc2nc3c(c(-c4ccccc4)c2c1N)CCC3,-6.05% (inactive),-18.6
CCc1cccc2c(=O)c(C(=O)NCCCOC)c[nH]c12,4.61% (inactive),8.59
COc1nc(NC2CCCCC2)nc(N2CCCCCC2)n1,66.3% (active),28.3
CCOc1cccc(/C=C/c2ccc3ccccc3n2)c1OC(C)=O,33% (inactive),25.6
NS(=O)(=O)c1ccc(NC(=S)NC(=O)c2cccnc2)cc1,-6.97% (inactive),-10.8

SMILES,inhibition [1],inhibition (mutant strain inhibition) [%]
O=C(NC1CC1)c1ccc(-c2ccccc2)cc1,-18.3% (inactive),8.3
COCCOCCn1cnc2ccccc21,-10.3% (inactive),-7.09
Oc1cccc(C2c3[nH]c4ccccc4c3CCN2Cc2cnn(-c3ccccc3)c2)c1 (centres undefined),59.9% (active),-4
COc1cccc2sc(N(CCCN(C)C)C(=O)C(c3ccccc3)c3ccccc3)nc12,96.8% (active),88.8
CCN(CC)CCOC(=O)c1ccc(NC(=O)CNC(=O)c2ccccc2)cc1,19.4% (inactive),15.8
COc1ccc(/C=C/C(=O)N2CCCC2)cc1OC,-13.6% (inactive),-0.71
CCOc1cccc(/C=N/N2C(=O)CSC2=S)c1O,-2% (inactive),11.3
O=C(c1ccccc1)c1ccc(OCC(O)CN2CCCC2)cc1 (centres undefined),-8.18% (inactive),5.68
Cc1nnc(CN(C)Cc2cn[nH]c2-c2ccc(-c3ccccc3)cc2)o1,6.53% (inactive),-1.49
O=C(CCCNS(=O)(=O)c1cccc2nsnc12)NCCN1CCN(c2ccccc2F)CC1,-5.33% (inactive),6.35
N/C(=N\OC(=O)CCCC(=O)O)c1ncc(C(F)(F)F)cc1Cl,9.89% (inactive),9.98
Cc1cc(C(C)(C)C)cc(S(=O)(=O)Nc2ccc(C(=O)O)cc2)c1C,-13% (inactive),10.3
COc1ccc(C(=O)Nc2ccc(N3CCC(C)CC3)cc2)cc1Br,-5.4% (inactive),7.51
CC(=O)NCC(=O)N(Cc1ccco1)C1(C(=O)NC2CCCC2)CCCCC1,-0.52% (inactive),10.2
Cc1ccc(S(=O)(=O)Nc2nc(N)n(-c3ccccc3)n2)cc1,-0.46% (inactive),3.67
C/C(=N\NC(=S)NC(C)C)c1ccc(C(C)(C)C)cc1,70.2% (active),59
O=C(Nc1cccc(S(=O)(=O)N2CCCCC2)c1)c1ccc2c(c1)OCO2,9.86% (inactive),4.97
O=C(CN1CCN(S(=O)(=O)c2ccc(Cl)s2)CC1)NCc1ccc(Cl)cc1,61.7% (active),-2.81
O=C(Nc1cccc(S(=O)(=O)Nc2ccc(Cl)cc2)c1)c1ccc2c(c1)OCCO2,63.7% (active),29.9
O=C(c1ccc(Cl)c([N+](=O)[O-])c1)N1CCN(c2ccccc2)CC1,65.8% (inactive),70.4
COCCN(C(=O)c1ccco1)c1nnc(-c2ccc(OC)cc2)s1,-4.3% (inactive),-8.85
